Test in all cases: NCI-60 one-dose screen, 48 h (100 = growth as untreated, 0 = no growth, -100 = all killed)
Common to all, as to settings: 10 µM unless noted

For experiment [1], the system named is T-47D breast.
In experiment [2] the test system is BT-549 breast.
The subject of experiment [3] is MDA-MB-435 melanoma.
Experiment [4] relates to SW-620 colon.
The subject of experiment [5] is MCF7 breast.
For experiment [6], the system named is HCT-116 colon.
Experiment [7] deals with HCC-2998 colon.
Experiment [8] relates to KM12 colon.

Growth data for 19 compounds are collected here from PubChem BioAssay (NCI).

This is part of a sample that, as a whole, favours compounds with a hit. Of some 83,000 tested, about 20% had one in any assay.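 Negative percent growth values reflect cell death: -40 means 40% of the cells present at the start died, and -100 means all died.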 Unmarked numbers belong to inactive results. The source made the active and inactive calls. Rule for the calls: active = growth percent below 10; inactive = the rest.

Regarding `O=Cc1ccc(O)c(O)c1`, the growth in experiment [1] is 83.2%; in experiment [2], 101%; in experiment [3], 102%; in experiment [4], 113%; in experiment [5], 96.5%; in experiment [6], 98.5%. The growth in experiment [7] was 93.3%.
In the case of `Nc1cc(F)ccc1[N+](=O)[O-]`, the growth in experiment [1] was 104%; in experiment [2] it was 103%; in experiment [3] it was 111%; in experiment [4], 104%; in experiment [5] it was 97.6%; in experiment [6], 97.9%. In experiment [7], the growth is 102%.
As to `OC(CCN1CCCCC1)(c1ccccc1)c1ccccc1`, the growth in experiment [1] was 103%; in experiment [2], 107%; in experiment [3], 98.9%; in experiment [4], 107%; in experiment [5] it was 97.9%; in experiment [6], 102%. The growth in experiment [7] is 99.1%.
Turning to `CN(C(=S)S(=O)(=O)C12CC3CC(CC(C3)C1)C2)c1ccccc1`, the growth is 87.1% in experiment [1]; 123% in experiment [2]; 98.8% in experiment [3]; 69.7% in experiment [4]; 99.4% in experiment [5]; 93.5% in experiment [6]. In addition, the growth in experiment [7] is 104%.
Regarding `CC(=O)N(CCCCCCN(C(C)=O)C(C)=O)C(C)=O`, the growth in experiment [1] is 101% [100 µM]; in experiment [2] it was 98.4% [100 µM]; in experiment [3], 98.5% [100 µM]; in experiment [4], 108% [100 µM]; in experiment [5] it was 87.8% [100 µM]; in experiment [6] it was 101% [100 µM]. The growth in experiment [7] was 114% [100 µM].
On to `COC(c1ccc2c(c1)OCO2)C(C)Br` (centres undefined), for which the growth in experiment [1] was 71.8%; in experiment [2] it was 104%; in experiment [3], 90%; in experiment [4], 94.9%; in experiment [5] it was 110%; in experiment [6] it was 88.5%. Also, the growth in experiment [7] was 105%.
As for `COc1ccc(C(=O)/C(=N/Nc2ccccc2)c2ccc(OC)cc2)cc1`, the growth is 87% in experiment [1]; 103% in experiment [2]; 94.1% in experiment [3]; 93.5% in experiment [4]; 95.2% in experiment [5]; 78.5% in experiment [6]. Further, the growth in experiment [7] was 95.2%.
Regarding `COc1ccc(NNS(=O)(=O)O)cc1`, the growth is 88.6% in experiment [1]; 102% in experiment [2]; 102% in experiment [3]; 100% in experiment [4]; 92.9% in experiment [5]; 100% in experiment [6]. Further, the growth was 110% in experiment [7] and 105% in experiment [8].
For the compound `CC(C)(CC(=O)O)CC(=O)O`, the growth in experiment [1] was 119%; in experiment [2], 98.6%; in experiment [3], 99.7%; in experiment [4], 103%; in experiment [5], 103%; in experiment [6], 103%. Also, in experiment [7], the growth was 99.8%.
Regarding `CC(=O)/C(C)=N\OC(=O)Nc1ccccc1`, the growth in experiment [1] was 94.4%; in experiment [2], 101%; in experiment [3] it was 103%; in experiment [4], 107%; in experiment [5], 93.5%; in experiment [6], 102%. Moreover, the growth in experiment [7] is 94.7%.
For `Oc1cc(O)c2c(c1)O[C@H](c1ccc(O)c(O)c1)[C@@H](O)C2`, the growth is 104% in experiment [1]; 100% in experiment [2]; 104% in experiment [3]; 106% in experiment [4]; 104% in experiment [5]; 109% in experiment [6]. Further, the growth in experiment [7] is 108%.
As for `O=S(=O)(O)C(C(I)I)S(=O)(=O)O`, the growth in experiment [1] is 118%; in experiment [2], 118%; in experiment [3], 104%; in experiment [4], 105%; in experiment [5] it was 98.9%; in experiment [6] it was 107%. The growth in experiment [7] is 101%; in experiment [8] it was 103%.
As for `NNC(=O)N/N=C1\C(=O)N(c2nccs2)C(=O)C(=O)C1c1nc2ccccc2s1` (centres undefined), the growth in experiment [1] is 77.1%; in experiment [2] it was 99.1%; in experiment [3] it was 109%; in experiment [4], 96.1%; in experiment [5], 98.5%; in experiment [6] it was 88.7%. In addition, the growth in experiment [7] is 93.2%.
For `CC(C)c1ccccc1NC(=O)N1CCC(C(C)C)CC1`, the growth in experiment [1] is 111%; in experiment [2] it was 103%; in experiment [3] it was 91.9%; in experiment [4], 107%; in experiment [5], 97.5%; in experiment [6] it was 108%. The growth in experiment [7] was 109%.
Take `S=C(NCc1ccccc1)N1CCC(CCCC2CCN(C(=S)NCc3ccccc3)CC2)CC1`: the growth is 71.8% in experiment [1]; 98.2% in experiment [2]; 101% in experiment [3]; 108% in experiment [4]; 82.3% in experiment [5]; 85.5% in experiment [6]. Besides, the figures for the growth in experiment [7] and in experiment [8] were 123% and 95.9%, respectively.
For the compound `CCCCOC(=O)c1ccc(NC(=O)CCl)cc1`, the growth in experiment [1] is 47.2%; in experiment [2], 47.5%; in experiment [3], 75.9%; in experiment [4] it was 25.8%; in experiment [5] it was 22.8%; in experiment [6], 4.07% (active). The growth is 101% in experiment [7] and 84.7% in experiment [8].
As to `CCC(=O)C1C(=O)c2ccccc2C1=O`, the growth in experiment [1] was 113%; in experiment [2] it was 103%; in experiment [3] it was 104%; in experiment [4], 113%; in experiment [5], 105%; in experiment [6] it was 107%. For the same compound, the growth in experiment [7] was 106%.
For `CCOC(=O)/C(C)=C\c1ccc(OC)c(OC)c1`, the growth is 90.2% in experiment [1]; 89% in experiment [2]; 102% in experiment [3]; 106% in experiment [4]; 101% in experiment [5]; 94.2% in experiment [6]. The results for the growth in experiment [7] and in experiment [8] were 103% and 102%, respectively.
In the case of `O=C(O)C1CSC(c2ccccc2)N1` (centres undefined), the growth is 101% in experiment [1]; 104% in experiment [2]; 108% in experiment [3]; 95.2% in experiment [4]; 91.5% in experiment [5]; 101% in experiment [6]. The growth in experiment [7] was 103%; in experiment [8], 101%.
